Experimental data taken from PMC5540273 (PLoS ONE, 2017).

What was measured:
Settings in all cases: concentration: 1 μM, replicates: in singlicate; n = 1
KIT-autoinhibited = test system: KIT-autoinhibited
KIT = test system: KIT
LATS1 = test system: LATS1
LATS2 = test system: LATS2
LCK = test system: LCK
LIMK1 = test system: LIMK1
LIMK2 = test system: LIMK2
LKB1 = test system: T1, LKB1
T1 construct: gene STK11

LOK = test system: T2, LOK
T2 construct: gene STK10

LRRK2 = test system: LRRK2
LTK = test system: LTK
LYN = test system: LYN
LZK = test system: T3, LZK
T3 construct: gene MAP3K13

MAK = test system: MAK
MAP3K15 = test system: MAP3K15
MAP3K1 = test system: MAP3K1
MAP3K2 = test system: MAP3K2
MAP3K3 = test system: MAP3K3
MAP3K4 = test system: MAP3K4
MAP4K2 = test system: MAP4K2
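Also: KINOMEscan kinase panel screen.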

Compound | %Inh (KIT-autoinhibited) [%] | %Inh (KIT) [%] | %Inh (LATS1) [%] | %Inh (LATS2) [%] | %Inh (LCK) [%] | %Inh (LIMK1) [%] | %Inh (LIMK2) [%] | %Inh (LKB1) [%] | %Inh (LOK) [%] | %Inh (LRRK2) [%] | %Inh (LTK) [%] | %Inh (LYN) [%] | %Inh (LZK) [%] | %Inh (MAK) [%] | %Inh (MAP3K15) [%] | %Inh (MAP3K1) [%] | %Inh (MAP3K2) [%] | %Inh (MAP3K3) [%] | %Inh (MAP3K4) [%] | %Inh (MAP4K2) [%]
Fc1ccc(-c2ncn(CCCN3CCOCC3)c2-c2ccccn2)cc1 [SB-211742] | 0 | 0 | 10 | 0 | 28 | 0 | 0 | 33 | 8 | 0 | 11 | 0 | 0 | 0 | 0 | 0 | 0 | 0 | 18 | 0
O=c1cc(N2CCOCC2)nc2n(Cc3cccc(F)c3)ccn12 [GSK2297430] | 0 | 10 | 0 | 0 | 23 | 9 | 5 | 0 | 0 | 31 | 68 | 0 | 0 | 21 | 0 | 17 | 0 | 0 | 10 | 0
COC(=O)Nc1nc2cc(Oc3ccc(NC(=O)Nc4cc(F)ccc4F)cc3)ccc2[nH]1.Cl [GW701424] | 30 | 100 | 0 | 0 | 57 | 0 | 0 | 0 | 98.4 | 0 | 0 | 19 | 37 | 18 | 0 | 0 | 2 | 0 | 0 | 0
COCCNC(=O)c1ccc(-c2cc(C(=O)NC3CC3)cc(F)c2C)cc1 [GW868318] | 24 | 26 | 10 | 0 | 4 | 16 | 3 | 49 | 20 | 62 | 15 | 14 | 5 | 36 | 24 | 35 | 33 | 28 | 30 | 20
Cc1cccc(Cn2ccn3c(=O)cc(N4CCOCC4)nc23)c1 [GSK2297542] | 1 | 38 | 28 | 10 | 26 | 2 | 10 | 21 | 0 | 0 | 0 | 0 | 0 | 32 | 0 | 8 | 8 | 0 | 0 | 0
Cc1c(Cn2c(C)nn3c(=O)cc(N4CCOC(C)C4)nc23)cccc1C(F)(F)F (stereo not drawn) [GSK2344444] | 4 | 1 | 0 | 0 | 20 | 0 | 11 | 0 | 0 | 25 | 0 | 0 | 0 | 15 | 10 | 16 | 9 | 0 | 0 | 0
NS(=O)(=O)CCc1cccc(Nc2nccc(-c3c(-c4cccc(NC(=O)c5c(F)cccc5F)c4)nn4ccccc34)n2)c1 [GSK336735] | 13 | 100 | 7 | 7 | 99.6 | 67 | 9 | 1 | 99.4 | 0 | 39 | 97.8 | 0 | 22 | 5 | 13 | 88 | 79 | 76 | 0
Cc1cccc(-c2nc(Nc3ccc4ncsc4c3)c3ccccc3n2)n1 [GW867588] | 12 | 0 | 2 | 0 | 9 | 4 | 0 | 23 | 27 | 60 | 7 | 0 | 7 | 0 | 0 | 0 | 8 | 6 | 0 | 0
O=C1Cc2cc(Nc3nc(NCc4cccc(S(=O)(=O)C(F)(F)F)c4)ncc3C(F)(F)F)ccc2N1 | 0 | 16 | 11 | 0 | 0 | 1 | 9 | 0 | 1 | 11 | 6 | 0 | 25 | 15 | 21 | 2 | 12 | 0 | 6 | 0
O=C(NOCC1CC1)c1ccc(F)c(F)c1Nc1ccc(I)cc1Cl | 0 | 0 | 0 | 7 | 0 | 0 | 0 | 0 | 0 | 0 | 0 | 0 | 0 | 0 | 0 | 0 | 0 | 0 | 0 | 0
[2H]C([2H])(c1cccc(C(F)(F)F)c1C)n1ccn2c(=O)nc(N3CCOCC3)cc12 [GSK2336394] | 0 | 14 | 11 | 0 | 25 | 15 | 0 | 0 | 0 | 0 | 19 | 0 | 0 | 17 | 0 | 0 | 5 | 0 | 25 | 0
O=c1cc(N2CCOCC2)nc2n(Cc3cccc4ccccc34)ccn12 [GSK2333389] | 0 | 11 | 0 | 0 | 2 | 0 | 0 | 2 | 0 | 59 | 0 | 0 | 0 | 0 | 0 | 8 | 0 | 0 | 0 | 0
